The values that follow come from PubChem BioAssay (EPA / NIEHS).

Experiment [1] addresses Transcription factor E2F1 (Homo sapiens) (UniProt Q01094). Kind of experiment: ATG_E2F_CIS: Attagene CIS-FACTORIAL HepG2 Assay for human E2F Transcription Factor 1 (AID 2282935). As to conditions: HepG2 Attagene cis-reporter, E2F reporter RNA transcripts; actives raise or lower the signal. The gist of the method: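 First, HepG2 cells were transfected with reporter transcription units. Next, they were dosed for 24 h. Then RNA was isolated, converted to cDNA, PCR-amplified, FAM-labeled, HpaI-digested and analyzed by capillary electrophoresis.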

Experiment [2] can be described thus: ATG_E_Box_CIS: Attagene CIS-FACTORIAL HepG2 Assay for human Enhancer Box (E-box) (AID 2282936). The following applies: HepG2 E-box cis-reporter transcription, actives raise or lower the signal. The method in brief: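 Endogenous transcription factor activity was sensed in human HepG2 liver cells through transfected cis-promoter reporter units. After 24 h of dosing, total RNA was reverse-transcribed and reporter cDNA resolved by capillary electrophoresis.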

Experiment [3] in a line: ATG_M_61_CIS: Attagene CIS-FACTORIAL HepG2 Assay for M61 Transcription Factor (Internal Marker) (AID 2282937). As to conditions: HepG2 Attagene CIS-FACTORIAL M61 internal marker reporter; actives raise or lower the signal. The method in brief:
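Endogenous transcription factor activity in HepG2 is read through transiently transfected cis-element reporter units. After 24 h dosing, RNA undergoes reverse transcription, PCR and primer extension with 6-FAM before capillary electrophoresis; DMSO-referenced bidirectional fit.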

A short description of experiment [4]: ATG_EGR_CIS: Attagene CIS-FACTORIAL HepG2 Assay for human Early Growth Response 1 (EGR1) (AID 2282938). The following applies: HepG2 Attagene CIS-FACTORIAL EGR reporter mRNA; actives raise or lower the signal. The method in brief:
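Activity is taken as induction or loss of reporter mRNA versus DMSO, fitted bidirectionally. Transcripts from cis-regulated reporter units in transiently transfected HepG2 were measured after 24 h by RT-PCR with capillary electrophoresis.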

Experiment [5] can be described thus: ATG_M_19_CIS: Attagene CIS-FACTORIAL HepG2 Assay for M19 Transcription Factor (Internal Marker) (AID 2282939). The following applies: HepG2 Attagene CIS-FACTORIAL M19 internal marker reporter; actives raise or lower the signal. The method in brief:
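Internal marker readout, fitted in both directions against DMSO, from HepG2 cells carrying transfected cis-element reporter constructs; RT-PCR and capillary electrophoresis of reporter mRNA after 24 h exposure.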

Experiment [6] can be described thus: ATG_ERE_CIS: Attagene CIS-FACTORIAL HepG2 Assay for Estrogen Response Element (ERE) (AID 2282940). As to conditions: HepG2 ERE cis-reporter, Attagene RNA transcript; actives raise or lower the signal. The method in brief: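 After 24 h compound treatment, RNA from transfected HepG2 cells was reverse-transcribed, reporter cDNA PCR-amplified, FAM-labelled, HpaI-cut and resolved by capillary electrophoresis. ERE-driven cis reporter transcripts reflect endogenous factors; gain or loss scored against DMSO.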

Experiment [7] can be described thus: ATG_Ets_CIS: Attagene CIS-FACTORIAL HepG2 Assay for human Erythroblast Transformation Specific (ETS) (AID 2282941). The following applies: HepG2 ETS cis-reporter transcription, actives raise or lower the signal. The gist of the method: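 Multiplexed reporter transcript profiling: HepG2, 24 h treatment, total RNA to cDNA, PCR, 6-FAM labelling, HpaI cut, capillary electrophoresis. Gain- or loss-of-signal fitted against DMSO.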

For experiment [8], the target named is Hepatocyte nuclear factor 3-beta (Homo sapiens) (UniProt Q9Y261). Kind of experiment: ATG_FoxA2_CIS: Attagene CIS-FACTORIAL HepG2 Assay for human Forkhead box A2 (FOXA2) (AID 2282942). The following applies: HepG2 cis-reporter transcription factor activity, 24 h; actives raise or lower the signal. The gist of the method:
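Reporter transcript induction is measured by fluorescence after capillary electrophoresis of RT-PCR products from HepG2 cells exposed 24 h. Cis-regulated reporter units report endogenous factor activity; curves fitted both directions against DMSO.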

Experiment [9] in a line: ATG_FoxO_CIS: Attagene CIS-FACTORIAL HepG2 Assay for human Forkhead box O (FoxO) (AID 2282943). The following applies: HepG2 Attagene cis-reporter, FoxO element, mRNA; actives raise or lower the signal. The gist of the method:
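Values reflect reporter mRNA induction or loss in HepG2 cells 24 h post-dosing, fitted bidirectionally with DMSO as negative control and baseline. Detection used RT-PCR and fluorescence capillary electrophoresis.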

Experiment [10] in a line: ATG_GATA_CIS: Attagene CIS-FACTORIAL HepG2 Assay for human GATA Binding Protein (AID 2282944). The following applies: HepG2 GATA cis-element reporter, Attagene multiplex mRNA; actives raise or lower the signal. The gist of the method:
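Reporter transcripts from a GATA cis-regulated unit, among multiplexed reporters in transfected HepG2 cells, were measured by RT-PCR with capillary electrophoresis after 24 h dosing. Induction or loss scored relative to DMSO.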

Experiment [11] in a line: ATG_GLI_CIS: Attagene CIS-FACTORIAL HepG2 Assay for human Zinc Finger Protein GLI1 (AID 2282945). The following applies: HepG2, Attagene cis-factorial reporter mRNA, GLI element; actives raise or lower the signal. The method in brief: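 HepG2 cells transiently transfected with cis-promoter multiplexed reporter units report endogenous transcription factor activity. After 24 h chemical exposure, reporter mRNA was quantified by RT-PCR, 6-FAM labelling, HpaI digestion and capillary electrophoresis, with bidirectional fitting against DMSO.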

In experiment [12] the target is Bile acid receptor (Homo sapiens) (UniProt Q96RI1). Kind of experiment: ATG_IR1_CIS: Attagene CIS-FACTORIAL HepG2 Assay for human Nuclear Receptor Subfamily 1 Group H Member 4 (NR1H4), IR1 submotif (AID 2282946). The following applies: IR1 reporter transcription, actives raise or lower the signal. The gist of the method:
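Readout: reporter transcript levels by RT-PCR with fluorescent capillary electrophoresis, from HepG2 cells transiently transfected with multiplexed cis-regulated reporters and dosed 24 h. Gain- or loss-of-signal fitted versus DMSO negative control.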

Experiment [13] in a line: ATG_GRE_CIS: Attagene CIS-FACTORIAL HepG2 Assay for human Glucocorticoid Response Elements (GRE) (AID 2282947). The following applies: HepG2 GRE cis-reporter, Attagene multiplex mRNA; actives raise or lower the signal. The method in brief: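 Cells (HepG2) bearing transfected cis-promoter reporter transcription units were treated with chemical for 24 hours. Reporter mRNA was measured via RT-PCR with capillary electrophoresis, and activity was fitted in both directions relative to DMSO.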

Experiment [14] in a line: ATG_ISRE_CIS: Attagene CIS-FACTORIAL HepG2 Assay for human Interferon Regulatory Factor 1 (IRF1) binding to an Interferon-Stimulated Response Element (ISRE) (AID 2282948). As to conditions: HepG2 ISRE cis-reporter (Attagene), mRNA transcription readout; actives raise or lower the signal. The gist of the method: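 Signal reflects induction or loss of ISRE-linked reporter mRNA in transiently transfected HepG2 cells after a 24 h treatment, detected by fluorescent RT-PCR fragments on capillary electrophoresis and normalised to DMSO.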

Experiment [15] in a line: ATG_M_32_CIS: Attagene CIS-FACTORIAL HepG2 Assay for M32 Transcription Factor (Internal Marker) (AID 2282949).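 Also: background control marker of the multiplexed CIS panel rather than a real target.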 The following applies: HepG2 Attagene cis-factorial M32 reporter, mRNA; actives raise or lower the signal. The method in brief:
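HepG2 human liver cells transiently transfected with cis-promoter-driven multiple reporter transcription units, dosed 24 h. Reporter mRNA quantified by RT-PCR, FAM-labelled primer extension, HpaI digest and capillary electrophoresis; bidirectional fit versus DMSO baseline.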

A short description of experiment [16]: ATG_M_06_CIS: Attagene CIS-FACTORIAL HepG2 Assay for M06 Transcription Factor (Internal Marker) (AID 2282950). As to conditions: HepG2 Attagene CIS-FACTORIAL M06 internal marker reporter; actives raise or lower the signal. The gist of the method:
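Serves as a background control readout. Transfected HepG2 exposed to compounds for 24 h, then reporter transcripts quantified by fluorescent RT-PCR and capillary electrophoresis. Both directions fitted against DMSO baseline.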

Experiment [17] concerns the target Hypoxia-inducible factor 1-alpha (Homo sapiens) (UniProt Q16665). Kind of experiment: ATG_HIF1a_CIS: Attagene CIS-FACTORIAL HepG2 Assay for human Hypoxia Inducible Factor 1 (HIF1A) (AID 2282951). The following applies: HepG2 Attagene cis-factorial HIF1a reporter transcription; actives raise or lower the signal. The method in brief: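 Fluorescence intensity of capillary-separated, 6-FAM-labelled reporter amplicons gives mRNA induction in HepG2 cells carrying transfected cis-promoter reporter units; cells exposed 24 h, responses fitted up or down from DMSO.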

In experiment [18] the target is Hepatocyte nuclear factor 6 (Homo sapiens) (UniProt Q9UBC0). Kind of experiment: ATG_HNF6_CIS: Attagene CIS-FACTORIAL HepG2 Assay for human Hepatocyte Nuclear Factor 6 (HNF6) (AID 2282952). The following applies: HepG2 Attagene cis-factorial HNF6 reporter transcription; actives raise or lower the signal. The method in brief: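 Endogenous factor activity read in transiently transfected HepG2 via promoter-regulated reporter transcripts. RNA harvested 24 h post-dosing, reverse-transcribed, PCR-amplified, FAM-labelled, HpaI-digested and resolved by capillary electrophoresis; fitted in both directions against DMSO.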

For experiment [19], the target named is Heat shock factor protein 1 (Homo sapiens) (UniProt Q00613). Kind of experiment: ATG_HSE_CIS: Attagene CIS-FACTORIAL HepG2 Assay for human Heat Shock Transcription Factor 1 (HSE) (AID 2282953). The following applies: HepG2 HSE cis-reporter, Attagene RNA transcription; actives raise or lower the signal. The method in brief:
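Endogenous transcription factor activity in transiently transfected HepG2, read as reporter mRNA by RT-PCR with fluorescent capillary electrophoresis after 24 h. Gain or loss of signal fitted versus DMSO baseline.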

A short description of experiment [20]: ATG_MRE_CIS: Attagene CIS-FACTORIAL HepG2 Assay for human Metal Responsive Element (MRE) (AID 2282954). As to conditions: HepG2 MRE cis-reporter transcription, Attagene multiplex; actives raise or lower the signal. The gist of the method:
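Cells were transfected with cis-promoter reporter transcription units, then dosed for 24 h. RNA was reverse-transcribed, amplified, fluorescently labelled and resolved by capillary electrophoresis, and activity was fitted in both directions relative to DMSO.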

Calls of active or inactive are those of the source. The calls were made as follows: active = hit-call score of the fitted dose curve at least 0.9, where 1 is the maximum; inactive = score below 0.9.

Chain of Hepatocyte nuclear factor 6 (Homo sapiens) (Q9UBC0 whole entry, looked up): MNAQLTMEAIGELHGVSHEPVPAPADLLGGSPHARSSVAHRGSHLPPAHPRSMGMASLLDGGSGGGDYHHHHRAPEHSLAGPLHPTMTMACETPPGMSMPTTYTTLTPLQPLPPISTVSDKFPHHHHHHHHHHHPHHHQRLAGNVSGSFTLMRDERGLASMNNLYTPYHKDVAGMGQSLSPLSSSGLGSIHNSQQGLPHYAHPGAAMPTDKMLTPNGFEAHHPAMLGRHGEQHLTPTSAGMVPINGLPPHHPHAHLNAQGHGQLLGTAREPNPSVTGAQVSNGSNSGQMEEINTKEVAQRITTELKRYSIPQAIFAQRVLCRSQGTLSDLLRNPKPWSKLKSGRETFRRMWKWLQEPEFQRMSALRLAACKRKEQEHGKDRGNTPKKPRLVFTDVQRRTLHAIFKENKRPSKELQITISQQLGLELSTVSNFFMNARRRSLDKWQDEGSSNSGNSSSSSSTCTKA
Chain of Bile acid receptor (Homo sapiens) (Q96RI1 whole entry, looked up): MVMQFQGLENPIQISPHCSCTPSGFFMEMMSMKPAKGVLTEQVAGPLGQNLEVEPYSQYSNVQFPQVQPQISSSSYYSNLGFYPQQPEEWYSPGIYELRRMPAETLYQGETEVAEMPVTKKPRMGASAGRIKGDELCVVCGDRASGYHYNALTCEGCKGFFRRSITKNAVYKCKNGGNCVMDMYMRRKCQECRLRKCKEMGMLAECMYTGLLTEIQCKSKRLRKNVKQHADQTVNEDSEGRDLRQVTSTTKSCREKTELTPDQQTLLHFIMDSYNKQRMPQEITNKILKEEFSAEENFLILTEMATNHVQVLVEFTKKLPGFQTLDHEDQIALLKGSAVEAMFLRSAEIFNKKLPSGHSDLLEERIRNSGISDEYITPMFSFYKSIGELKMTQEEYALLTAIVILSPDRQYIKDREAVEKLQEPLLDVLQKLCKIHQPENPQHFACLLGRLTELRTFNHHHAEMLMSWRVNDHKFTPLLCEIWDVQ
Chain of Heat shock factor protein 1 (Homo sapiens) (Q00613 whole entry, looked up): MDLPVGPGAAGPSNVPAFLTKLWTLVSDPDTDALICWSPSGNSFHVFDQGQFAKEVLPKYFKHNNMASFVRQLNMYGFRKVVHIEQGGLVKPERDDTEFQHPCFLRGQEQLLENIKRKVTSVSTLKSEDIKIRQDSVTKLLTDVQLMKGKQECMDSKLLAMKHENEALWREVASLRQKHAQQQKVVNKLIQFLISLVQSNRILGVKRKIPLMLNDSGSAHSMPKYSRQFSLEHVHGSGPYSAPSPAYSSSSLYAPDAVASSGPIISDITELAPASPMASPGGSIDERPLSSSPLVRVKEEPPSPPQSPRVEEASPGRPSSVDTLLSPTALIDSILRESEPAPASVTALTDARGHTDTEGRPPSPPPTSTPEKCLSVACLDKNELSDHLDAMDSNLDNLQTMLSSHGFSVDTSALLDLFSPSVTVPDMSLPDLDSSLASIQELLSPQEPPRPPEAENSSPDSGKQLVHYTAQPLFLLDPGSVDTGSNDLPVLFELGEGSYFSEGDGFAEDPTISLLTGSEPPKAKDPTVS
Chain of Hypoxia-inducible factor 1-alpha (Homo sapiens) (Q16665 whole entry, looked up): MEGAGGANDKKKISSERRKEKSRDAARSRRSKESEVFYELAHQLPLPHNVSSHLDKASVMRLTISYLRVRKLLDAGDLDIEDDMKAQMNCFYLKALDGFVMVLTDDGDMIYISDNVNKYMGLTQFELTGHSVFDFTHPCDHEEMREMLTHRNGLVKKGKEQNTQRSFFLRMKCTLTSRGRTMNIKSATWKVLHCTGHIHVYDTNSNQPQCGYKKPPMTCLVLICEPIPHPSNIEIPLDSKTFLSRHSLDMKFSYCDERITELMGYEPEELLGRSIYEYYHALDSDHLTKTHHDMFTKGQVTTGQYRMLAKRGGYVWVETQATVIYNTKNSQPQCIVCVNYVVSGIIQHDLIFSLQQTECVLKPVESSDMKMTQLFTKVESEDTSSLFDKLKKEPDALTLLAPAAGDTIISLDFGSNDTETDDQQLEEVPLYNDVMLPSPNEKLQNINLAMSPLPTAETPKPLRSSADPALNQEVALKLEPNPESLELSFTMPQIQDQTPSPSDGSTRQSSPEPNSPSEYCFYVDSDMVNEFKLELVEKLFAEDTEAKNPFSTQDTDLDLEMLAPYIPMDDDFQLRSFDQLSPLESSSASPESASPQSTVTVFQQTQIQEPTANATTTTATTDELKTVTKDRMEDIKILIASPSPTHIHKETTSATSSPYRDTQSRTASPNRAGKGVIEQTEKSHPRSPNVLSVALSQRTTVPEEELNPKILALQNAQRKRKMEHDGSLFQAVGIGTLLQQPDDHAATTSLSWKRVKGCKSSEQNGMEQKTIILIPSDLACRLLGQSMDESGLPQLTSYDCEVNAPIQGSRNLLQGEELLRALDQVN
Chain of Transcription factor E2F1 (Homo sapiens) (Q01094 whole entry, looked up): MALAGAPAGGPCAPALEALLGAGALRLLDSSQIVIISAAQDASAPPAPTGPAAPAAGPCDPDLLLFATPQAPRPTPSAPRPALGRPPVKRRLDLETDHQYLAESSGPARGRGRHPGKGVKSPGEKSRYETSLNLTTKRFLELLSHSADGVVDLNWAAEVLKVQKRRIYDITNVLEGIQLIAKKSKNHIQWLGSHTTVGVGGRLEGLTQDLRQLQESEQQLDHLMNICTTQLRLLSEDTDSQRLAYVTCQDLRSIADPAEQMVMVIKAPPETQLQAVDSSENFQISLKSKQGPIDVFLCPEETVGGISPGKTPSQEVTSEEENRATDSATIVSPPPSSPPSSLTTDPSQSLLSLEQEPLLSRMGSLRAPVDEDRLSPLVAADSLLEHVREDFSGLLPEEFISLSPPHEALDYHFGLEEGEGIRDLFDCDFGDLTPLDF
Chain of Hepatocyte nuclear factor 3-beta (Homo sapiens) (Q9Y261 whole entry, looked up): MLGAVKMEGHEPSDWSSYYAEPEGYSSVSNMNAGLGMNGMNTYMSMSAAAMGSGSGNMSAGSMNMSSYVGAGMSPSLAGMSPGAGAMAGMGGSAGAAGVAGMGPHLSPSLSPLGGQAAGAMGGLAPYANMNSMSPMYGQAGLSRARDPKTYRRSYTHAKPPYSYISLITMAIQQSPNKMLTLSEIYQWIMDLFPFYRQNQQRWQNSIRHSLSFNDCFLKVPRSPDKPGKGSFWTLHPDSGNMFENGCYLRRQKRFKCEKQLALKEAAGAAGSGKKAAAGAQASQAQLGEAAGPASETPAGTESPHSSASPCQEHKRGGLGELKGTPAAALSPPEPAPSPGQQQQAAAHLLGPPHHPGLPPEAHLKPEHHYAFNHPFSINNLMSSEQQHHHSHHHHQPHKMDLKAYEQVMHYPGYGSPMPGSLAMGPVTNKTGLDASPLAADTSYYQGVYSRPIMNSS

Take `COc1cc(OC)nc(NC(=O)NS(=O)(=O)c2ncccc2OCC(F)(F)F)n1`: the compound was called inactive in [1], in experiment [2], in experiment [3], in experiment [4], in [5] and in experiment [6]. The result in [7], in experiment [8], in [9], in [10], in experiment [11] and in experiment [12] was inactive. The compound was called inactive in experiment [13], in [14], in [15], in experiment [16], in experiment [17] and in [18]. The compound was classed as inactive in experiment [19] and in experiment [20].
Take `CCOc1cc(C(C)(C)C)ccc1C1COC(c2c(F)cccc2F)=N1` (centres undefined): the result in [1], in experiment [2], in [3], in experiment [4], in [5] and in [6] was inactive. Further, the call in [7], in experiment [8], in experiment [9], in experiment [10], in experiment [11] and in experiment [12] was inactive. For the same compound, the compound was classed as inactive in [14], in [15], in experiment [16], in experiment [17], in [18] and in experiment [19]. The AC50 in experiment [20] was 5.07 µM (active).
With `CS(=O)(=O)c1ccc(C(=O)C2C(=O)CCCC2=O)c([N+](=O)[O-])c1`, the call in [1], in experiment [2], in [3], in experiment [4], in [5] and in experiment [6] was inactive. The call in experiment [7], in [8], in experiment [9], in experiment [10], in [11] and in [12] was inactive. The compound was classed as inactive in experiment [13], in [14], in experiment [15], in experiment [16], in experiment [17] and in [18]. Also, the call in experiment [19] and in experiment [20] was inactive.
